Assay outcomes deposited in PubChem BioAssay by several laboratories.
Rows were chosen to be rich in hits. Some 1.5% of all compounds tested hit in one or more screens of this group.
SARS 3CLpro inh-1 – SARS-CoV 3CLpro protease inhibitors, primary screen, biochemical, quenched FRET; recombinant SARS-CoV 3CLpro, quenched FRET peptide cleavage; inhibition, % at 6 µM; 290,000 compounds, 0.14% hits; in the data active = inhibition above about 12%
RecA intein inh – Mtb RecA intein splicing inhibitors, primary screen, biochemical, fluorescence, HTS; Protein RecA (Mycobacterium tuberculosis (strain ATCC 25618 / H37Rv)), P9WHJ3; cell-free RecA intein splicing; inhibition, % (concentration not given with the values); 290,000 compounds, 0.75% hits; in the data active = inhibition above about 30%;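 also: 0% = vehicle wells and 100% = reference inhibitor control wells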
DUSP3 inh – VHR1 phosphatase inhibitors, primary screen, biochemical, absorbance, uHTS; Dual specificity protein phosphatase 3 (Homo sapiens), P51452; recombinant VHR phosphatase, pNPP absorbance; inhibition, % at 13.3 µM; 290,000 compounds, 0.52% hits; AID 1654, 2009; in the data active = inhibition above about 50%
Target sequence (P51452 whole entry, looked up): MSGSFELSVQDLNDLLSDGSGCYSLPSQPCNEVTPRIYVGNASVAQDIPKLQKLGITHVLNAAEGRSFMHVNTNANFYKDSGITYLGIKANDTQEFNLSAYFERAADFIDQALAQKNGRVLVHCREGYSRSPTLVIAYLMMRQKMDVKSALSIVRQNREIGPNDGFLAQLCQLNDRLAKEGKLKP
CCHF vOTU inh – CCHFV vOTU protease inhibitors, primary screen, biochemical, Pep-AMC substrate, fluorescence | Crimean-Congo hemorrhagic fever virus L polyprotein viral ovarian tumor (vOTU) protease … | inhibition, % at 11.5 µM | 370,000 compounds, 0.55% hits | AID 651958, 2012; in the data active = inhibition above about 30%; also: 0% = vehicle wells with enzyme and 100% = no enzyme wells
SARS 3CLpro inh-2 – confirmation of SARS coronavirus 3C-like protease inhibitors, retest, confirmation, biochemical | inhibition, % at 6 µM | AID 1879, 2009 | 380 compounds, 36% hits | QFRET protease activity assay, 3CLpro | shares compounds with SARS 3CLpro inh-1; in the data active = inhibition above about 13%
Starred values were filed as active, the others as inactive; nt = not tested or not shown.

SMILES	SARS 3CLpro inh-1	RecA intein inh	DUSP3 inh	CCHF vOTU inh	others
CC(C)Oc1ccc(CN2CCC2(C)C(=O)Nc2cnc3ccccc3c2)cc1 (stereo not given)	nt	nt	nt	15.2
COc1ccc(C(=O)n2nnc3ccccc32)cc1OC	-0.4	nt	11.5	-7.3
COc1ccc(CNC(=O)Cn2nc(C(F)(F)F)c3c2CCC3)cc1	-1.8	-0.7	18.2	8.7
NS(=O)(=O)c1ccc(N=Nc2c(O)[nH]c(=S)[nH]c2=O)cc1	0.7	33.9*	1.2	3.8
CC(C)CN1C(=O)[C@@]2(CC(=O)N(C)C2c2ccccc2)c2cc(-n3cc(-c4ccccc4)nn3)ccc21 (stereo not given in full)	nt	nt	nt	-2.0
S=c1[nH]nc(-c2cccnc2)n1/N=C/c1ccc(Br)s1	-2.9	-0.4	-7.8	25.7
O=C(O)c1ccc(Nc2nc(-c3cccnc3)cs2)cc1	-6.1	0.0	53.0*	-2.2
O=C(CCl)Nc1cccc(-c2cnc3ccccc3n2)c1	-0.7	46.0*	-6.1	11.4
CN(C)CCN(CC1CCCN(Cc2ccccc2F)C1)C(=O)c1ccc(Cl)cc1 (stereo not given)	-2.6	-0.3	10.7	8.6
CCn1nc(NS(=O)(=O)c2ccc([N+](=O)[O-])cc2)c2cc3cccc(C)c3nc21	12.4*	0.2	-3.0	3.2	SARS 3CLpro inh-2=5.2
CCOC(=O)N1CCN(C(=O)CCCN2C(=O)CSc3nc(C)cc(C)c32)CC1	-1.4	0.4	51.0*	11.5
CCn1nc(NC(=O)C(C)(C)C)c2cc3cccc(C)c3nc21	-3.2	-77.7	5.2	-7.4
CCOc1cccc(C2c3c(oc4cc(C)c(C)cc4c3=O)C(=O)N2CCCN(C)C)c1 (stereo not given)	1.4	nt	50.3*	nt
Cc1ccc(S(=O)(=O)NCc2ccc(C(=O)N3CCN(c4ccccc4)CC3)cc2)cc1	1.1	-3.3	52.7*	13.2
Cc1ccnc(NC(=O)CCS(=O)(=O)c2ccccc2)c1	-0.9	nt	16.3	5.3
Cc1cccc(/C(N)=N/OC(=O)CCCc2ccccc2)c1	-6.8	9.1	26.5	0.9
COc1ccc(Br)cc1C1CC(=O)C(C)C(c2cc(Br)ccc2OC)N1 (stereo not given)	3.7	10.2	-16.2	-6.9
CCOc1ccc(-n2c(COc3ccc(C)cc3)nnc2SCC(=O)Nc2ccc(F)c(F)c2)cc1	nt	nt	nt	17.1
CCCNC(=O)c1cc(Cl)c(NC(=O)C2=C(C)OCCS2)cc1OC	-7.1	-0.2	56.9*	16.0
COc1cccc(N2C(=O)NC(=O)/C(=C/c3ccc4c5c(cccc35)CC4)C2=O)c1	3.2	-3.9	50.8*	-44.5
O=S1(=O)N=C(Nc2ccc(S(=O)(=O)N3CCCCC3)cc2)c2ccccc21	1.0	-4.1	53.4*	-0.9
COc1cccc(/C=N/NC(=S)Nc2cccnc2)c1	16.3*	nt	16.9	-2.6	SARS 3CLpro inh-2=18.0*
Cc1ccccc1CS(=O)(=O)Cc1ccc(C(=O)N2CCC3(CC2)OCCO3)o1	-5.7	6.2	50.8*	0.7
C=CCc1c(C)nc2c(C)cccc2c1SC(=N)N	16.3*	3.4	31.5	-10.1	SARS 3CLpro inh-2=0.7
COc1ccc(CNC(=O)C(C)N2C(=O)NC(c3ccccc3)(c3ccccc3)C2=O)cc1 (stereo not given)	nt	nt	nt	0.5
SMILES	SARS 3CLpro inh-1	RecA intein inh	DUSP3 inh	CCHF vOTU inh	others
O=C(c1ccc(Cn2c(=O)[nH]c3ccccc3c2=O)cc1)N1CCN(c2ccc(Cl)cc2)CC1	-1.1	-2.0	28.6	4.9
COc1cc(NC(C)CCCNC(C)C)c2ncccc2c1OC (stereo not given)	nt	nt	nt	17.3
NC1=NC2(CCCCC2)N(c2ccc(F)cc2)C(N)=N1	-3.3	3.3	52.9*	12.4
CCOc1ccc(CNC2CCCCCCC2)cc1OC	-0.2	-0.5	-13.1	10.2
O=C(N/N=C/c1coc2ccc(Cl)cc2c1=O)c1ccncc1	-0.7	5.8	7.7	-4.4
CCn1nc(NS(=O)(=O)c2ccccc2)c2cc3cc(C)ccc3nc21	12.4*	-1.2	-1.9	15.8	SARS 3CLpro inh-2=1.1
O=C(CN1C(=O)/C(=C\c2ccco2)SC1=S)Nc1ccc(O)cc1C(=O)O	0.7	14.1	-5.0	30.9*
CCOC(=O)N1CCC(NC(=O)CN2C(=O)CSc3nc(C)cc(C)c32)CC1	0.0	0.4	12.4	-0.7
O=C(CCS(=O)(=O)c1ccccc1)Nc1ccccn1	-6.1	-7.0	59.7*	9.5
COc1ccc(NC(=O)c2cccnc2)cc1	-1.2	-0.9	8.1	-13.7
Cc1cc(C)c2c(c1)cc(C)c1nnc(SCC(=O)N3CCCc4ccccc43)n12	4.2	-4.7	10.2	-3.1
CCOC(=O)CC1=NN(c2ccccc2)C(=O)C1	4.1	65.9*	21.2	1.6
CCOC(=O)C1=C[C@@H](c2ccccc2)N(S(=O)(=O)c2ccc(C)cc2)[C@H]1c1ccc(F)cc1	nt	nt	nt	17.6
Cc1c(Cl)sn(-c2ccc(Cl)cc2)c1=O	1.2	nt	2.1	9.2
S=C(NCc1ccccc1)Nc1ccncc1	0.1	2.5	52.8*	-10.1
Cc1ccc(N2C(=O)C(Cl)=C(N3CCCCCC3)C2=O)cc1	-1.9	8.9	-20.5	1.2
Cc1ccc(C)c(OCC(=O)Nc2cc(C(=O)O)cc(C(=O)O)c2)c1	2.5	-1.7	53.3*	5.6
CC(C)(C)c1ccc(C(=O)NCCC(=O)Nc2ccc3c(c2)OCCO3)cc1	nt	nt	nt	2.5
O=S(=O)(Nc1ccc(S(=O)(=O)Nc2nccs2)cc1)c1ccc(Br)cc1	47.3*	-52.1	-9.4	17.9	SARS 3CLpro inh-2=1.1
CCOc1ccc(NC(=O)NCC2CCN(Cc3ccc(F)cc3)CC2)cc1	-1.9	-0.9	56.9*	-6.7
COc1ccc(/C=C(/NC(=O)c2ccco2)C(=O)N2CCCCCC2)cc1OC	-2.4	-0.9	4.7	-3.4
COC(=O)[C@]12C[C@H](CC(=O)NCc3cccc4ccccc34)C(=O)N(Cc3ccco3)C1=C[C@H](C(C)C)O[C@@H]2C1CC1	nt	nt	nt	12.5
CCCn1nc(C(=O)Nc2cc(OCC)c(N3CCOCC3)cc2OCC)c2ccccc2c1=O	nt	nt	nt	26.4
CC(=NNc1cc(C)c2ccccc2n1)c1ccccn1	nt	nt	nt	1.9
O=C(O)c1ccc2c(c1)S(=O)(=O)c1cc(N3CCN(c4cnccn4)CC3)ccc1C2=O	nt	nt	nt	17.7
SMILES	SARS 3CLpro inh-1	RecA intein inh	DUSP3 inh	CCHF vOTU inh	others
O=C1c2cc(CO)cc(O)c2C(=O)c2c(O[C@@H]3OC(CO)[C@@H](O)[C@@H](O)[C@@H]3O)cccc21 (stereo not given in full)	nt	3.4	nt	0.1
COc1ccc2cc(C(=O)C3CCCN(C(=O)CCc4cnn(C)c4)C3)ccc2c1 (stereo not given)	-0.2	-1.7	17.5	-118.5
CCS(=O)(=O)C1=NN2C(=N)/C(=C\c3ccc(OC(=O)c4ccco4)cc3)C(=O)N=C2S1	2.8	32.8*	-5.0	9.3
c1ccc2c(c1)OCC(c1csc3ncnc(N4CCCCC4)c13)O2 (stereo not given)	1.0	1.1	-17.6	12.9
CN(CCO)CC(O)CN(c1ccccc1)c1ccccc1 (stereo not given)	0.9	-2.1	1.5	-2.5
CNCC(O)CN(c1ccccc1)c1ccccc1 (stereo not given)	-3.4	40.5*	20.4	10.9
